In PubChem BioAssay AID1650 (Southern Research Specialized Biocontainment Screening …, 2009):
Measured potencies and affinities stand elsewhere. A number with no mark means an inactive call. Activity calls are given as the source filed them. The rule behind the calls is not given here.

assay: mammalian cell viability reduction – secondary assay, cytotoxicity control for West Nile virus antiviral project, dose response (AID 1650); conditions: Mammalian host cell viability, cytotoxicity counter-screen; series mostly up to 10 µM; viability: at the top concentration

Row | SMILES | viability | outcome
1 | CCn1cc(C(=O)NCc2ccc3c(c2)OCO3)c(=O)c2cc(F)c(N3CCN(C(=O)c4ccco4)CC3)cc21 | 79.5% [at 20 µM] | 
2 | COc1ccc(-c2cc3c(=O)n(CC(=O)NCc4ccccc4F)ncn3n2)cc1 | 87.8% [at 20 µM] | 
3 | CCCC12CN3CC(C)(CN(C1)C3c1ccc(OC(C)C)cc1)C2=O (stereo not given) | 90.3% [at 20 µM] | 
4 | COc1cc(C=Nc2c(C)cc(C)cc2C)ccc1OC(C)=O | 92.2% | 
5 | CCOc1ccc(NC(=O)c2c(NC(=O)CN3CCN(C)CC3)sc3c2CCC3)cc1 | 77% | 
6 | Cn1cc(CN2CCCC(C(=O)Nc3ccc(-c4cccc(F)c4)cc3)C2)cn1 (stereo not given) | 86.8% | 
7 | O=C(Nc1cccc(Cl)c1)Nc1cc(S(=O)(=O)N2CCCCC2)ccc1Cl | 70.3% [at 20 µM] | 
8 | N#Cc1cc(-c2ccc(Cl)cc2)cnc1Sc1ccc(F)cc1 | 83.1% [at 20 µM] | 
9 | CCN1CCN(c2cc(C)c3cc(NC(=S)N4CCCC(C)C4)ccc3n2)CC1 (stereo not given) | 78.8% | 
10 | CCN1CCN(CCNC(=O)c2ccc(/C=C3\Sc4ccccc4N(Cc4ccccc4F)C3=O)cc2)CC1 | 88.9% | 
11 | CCN(CC)CCCNC(=O)c1cc(-c2ccccc2)c(N2CCCCC2)s1 | 88.6% | 
12 | COc1ccc(S(=O)(=O)NC2CCCC2)c(Cl)c1Cl | 88.9% | 
13 | COc1ccc(C2c3c(ncn(CCCO)c3=N)Oc3ccc4ccccc4c32)cc1OC (stereo not given) | 86% [at 20 µM] | 
14 | CCOC(=O)c1c(CSCc2ccccc2)oc2ccc(O)c(CN(C)C)c12 | 81.7% [at 20 µM] | 
15 | O=[N+]([O-])c1cncc([N+](=O)[O-])c1Nc1cccc(O)c1 | 82.8% | 
16 | O=C(NCCC1=CCCCC1)c1coc(=O)c(Br)c1 | 92% | 
17 | CN1CCN(c2nc(Nc3ccc(F)cc3)nc(Nc3ccc(F)cc3)n2)CC1 | 76% | 
18 | COc1cc(C(CCN2CCCC(C)C2)c2c(OC)cc(OC)c3c(-c4ccccc4)cc(=O)oc23)cc(OC)c1OC (stereo not given) | 86.6% [at 20 µM] | 
19 | CCc1cc(-c2[nH]ncc2-c2ccc(OC)cc2)c(O)cc1O | 86.2% [at 20 µM] | 
20 | CC(C)(C)c1ccc(C(=O)O/N=C(\N)c2ccccc2)cc1 | 90.3% [at 20 µM] | 

Row | SMILES | viability | outcome
21 | CC(/C=N/Nc1nc(N2CCCCC2)nc(N2CCCCC2)n1)=C\c1ccccc1 | 87.8% | 
22 | C/C(N)=C(/C#N)C(=O)COC(=O)c1cc(-c2cccc(Br)c2)nc2ccccc12 | 75.5% | 
23 | Cc1ccc2nc(N(CCCN(C)C)C(=O)c3cc(-c4cccs4)nc4ccccc34)sc2c1 | 81.7% | 
24 | CC(C)C(C(=O)Nc1ncn[nH]1)N1C(=O)c2ccccc2C1=O (stereo not given) | 94.5% | 
25 | CCOc1ccc(NCc2cc3c(C(C)(C)C)nn(-c4ccccc4)c3[nH]c2=O)cc1 | 88.3% | 
26 | O=C1Nc2cc(C(=O)NCCCN3CCOCC3)ccc2S/C1=C/c1cccc(Cl)c1 | 81.9% [at 20 µM] | 
27 | Cc1ccc(C)c(N2CCN(CCCNC(=O)Cn3cccc3C(=O)c3ccccc3)CC2)c1 | 78.4% | 
28 | CCN(CC)CCCNC(=O)c1[nH]c2ccccc2c1Sc1ccc(Cl)cc1 | 84.4% | 
29 | O=C(NC1CCCC1)C(c1ccncc1)N(Cc1ccccc1)C(=O)c1ccc(-c2ccccc2)[nH]1 (stereo not given) | 88.5% [at 20 µM] | 
30 | CCn1ncc(CN2CCC(C(=O)Nc3cccc(-c4cccc(F)c4)c3)CC2)c1C | 82.2% | 
31 | Cc1ccc2[nH]c(=O)c(CN(CCCN3CCOCC3)C(=O)Nc3ccc(Cl)cc3)cc2c1 | 77.5% [at 20 µM] | 
32 | O=C(CSc1nc2ccccc2c(=O)n1-c1ccc(F)cc1)Nc1ccc2c(c1)CCC2 | 73.5% [at 20 µM] | 
33 | CC(C)c1ccc(/C=C/C(=O)Nc2ccc(CN3CCOCC3)cc2)cc1 | 78.1% [at 20 µM] | 
34 | CCN1CCN(Cc2ccc(NC(=O)c3ccc(C)c(NC(=O)N4CCNC4=O)c3)cc2C(F)(F)F)CC1 |  | inactive
35 | COc1ccc(C2c3ccc4ccccc4c3Oc3ncn(CCO)c(=N)c32)cc1 (stereo not given) | 79.2% | 
36 | Cc1cc2nc(Sc3c([N+](=O)[O-])nc(C)n3Cc3ccccc3)[nH]c2cc1C | 82.3% [at 20 µM] | 
37 | C=CCN=C1CC(C)(C)CC(=O)/C1=C(/O)CCC(=O)OC | 87.2% | 
38 | COC(=O)c1ccc(/C=C2/SC(=S)N(CCCC(=O)Nc3ccc(O)cc3)C2=O)cc1 | 82.6% | 
39 | CCC1CCCCN1CCCNC(=O)c1ccc(/C=C2/Sc3ccccc3NC2=O)cc1 (stereo not given) | 74.7% [at 20 µM] | 
40 | CC1CN(C(=O)CCC(=O)NCCCN2CCC(Cc3ccccc3)CC2)c2cc(Cl)ccc2O1 (stereo not given) | 80.6% [at 20 µM] | 
